# SMN2 splice up – SMN2 splice variant enhancement. AID 1458. HEK293 SMN2-luciferase splicing reporter, luminescence, 30-36 h. 210,000 compounds, 2.8% hits. Potency, µM (series often up to 46.1 µM), inactives show at the top dose activity change, positive = activation, usual class: activators; also: % of control where 0% means no effect; nearly all actives have a fitted effect of over 55% in size
#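 HEK293 cells carry an SMN2 […]–luciferase reporter in which exon 7 inclusion puts luciferase in frame. Cells were plated 10-12 h before compound addition, then incubated 30-36 h at 37C. ONE-Glo luminescence was read; sodium butyrate at 4.5 mM final served as control.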
# Rab9 prom act – activates the Rab9 promoter; Huh7 Rab9 promoter-luciferase reporter, luminescence, 24 h; Potency, µM (doses to about 9.22 µM), for the others: at the top dose activation, negative = inhibition, most hits filed as activators; 320,000 compounds, 2.8% hits; AID 485297; also: % of control where 0% means no effect; nearly all actives have a fitted effect of over 60% in size
#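 Quantitative HTS format; Huh7 Rab9-luciferase reporter cells (1500/well) receive compound 2 h post-plating, incubate 24 h at 37 °C, then get luciferase reagent for 10 min before luminescence reading.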
# Luc counter – Kinase-Glo luciferase inhibition (counter-screen); Q27757; Potency, µM (titrated, usually from 38.3 µM), for inactives: at the top dose activity change, negative = inhibition, most hits filed as inhibitors; 200,000 compounds, 0.28% hits; Kinase-Glo luciferase, ATP luminescence, 8 min; also: % is scaled to controls: 0 for no effect and ±100 for the full control effect; nearly all actives have a fitted effect of over 60% in size
#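 Compounds were added to a substrate mix at pH 7.2 (50 mM imidazole, 10 uM ATP, within the enzyme's linear range), followed by Kinase-Glo detection reagent; luminescence was measured after 8 minutes at ambient temperature.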
# FLuc counter – firefly luciferase modulation, counter-screen for miR-21 project; purified FLuc, Km substrates, luminescence inhibition; Potency, µM (series often up to 57.5 µM), without a hit: at the top dose activity change, negative = inhibition, hits mostly inhibitors; 360,000 compounds, 6.9% hits; AID 588342;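 also: plate controls were vehicle for no effect and reference inhibitor for full effect; nearly all actives have a fitted effect of over 55% in size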
# Target sequence (P08659 whole entry, looked up): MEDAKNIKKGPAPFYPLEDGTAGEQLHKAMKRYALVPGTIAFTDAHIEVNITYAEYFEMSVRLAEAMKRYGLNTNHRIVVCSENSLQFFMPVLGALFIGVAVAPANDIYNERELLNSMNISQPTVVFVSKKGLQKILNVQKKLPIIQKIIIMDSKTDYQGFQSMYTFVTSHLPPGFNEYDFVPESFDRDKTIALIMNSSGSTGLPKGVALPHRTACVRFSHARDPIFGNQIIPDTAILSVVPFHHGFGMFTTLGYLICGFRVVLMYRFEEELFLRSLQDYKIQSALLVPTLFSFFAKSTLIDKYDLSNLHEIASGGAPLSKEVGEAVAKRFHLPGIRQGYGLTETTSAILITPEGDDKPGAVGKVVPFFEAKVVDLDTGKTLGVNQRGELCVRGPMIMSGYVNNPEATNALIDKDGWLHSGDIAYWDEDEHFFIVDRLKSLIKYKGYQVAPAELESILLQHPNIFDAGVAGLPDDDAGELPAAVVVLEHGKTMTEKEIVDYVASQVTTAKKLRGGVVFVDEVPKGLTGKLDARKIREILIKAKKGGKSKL
#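 Purified P. pyralis luciferase (10nM final) with 10uM D-luciferin and 10uM ATP (Km levels) in 50mM Tris acetate pH 7.5, 10mM Mg acetate, 0.01% Tween-20, 0.05% BSA; qHTS 6-point titration, ~60 µM downward; luminescence read.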
# ELG1 genotoxic – inducers of genotoxicity in HEK293T ELG1-luciferase cells. 330,000 compounds, 1.3% hits. Potency, µM (highest dose often 46 µM), for inactives: top-dose activity change, positive = activation, most hits filed as activators. HEK293T ELG1-luciferase reporter, luminescence, 16 h; also: % of control where 0% means no effect; nearly all actives have a fitted effect of over 60% in size
#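 DMSO vehicle served as control against compound-treated ELG1-luciferase HEK293T cells; exposure lasted 16 hr at 37 °C and 5% CO2, followed by ONE-Glo luminescence detection after 30 min.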
# NPC1 promoter act – activates the NPC1 promoter; Huh7 NPC1 promoter luciferase reporter, 24 h; Potency, µM (doses to about 9.22 µM), without a hit: at the highest dose activation, actives largely listed as activators; 320,000 compounds, 2.4% hits; also: % of control where 0% means no effect; nearly all actives have a fitted effect of over 60% in size
#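 Luminescence from an NPC1 promoter-driven luciferase reporter in stably transfected Huh7 cells was measured after 24 h compound treatment at 37 °C, followed by 10 min ambient incubation with luciferase detection reagent.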
# The depositor's hits bear a star; ? = inconclusive; . = not tested or not shown; [ ] = remark or other dose. Hits are enriched below; roughly 7.3% of the tested compounds scored in any of these assays. Calls follow the shape of the dose curve; as a rule, active = well fitted curve in the direction sought with a large enough effect; inconclusive = small, poorly fitted or top-dose-only effect, or another doubt; inactive = no such curve, though single readings can be large; an effect the other way counts as inactive or inconclusive. Potency is read from the fitted curve at half-maximal effect.
SMILES,SMN2 splice up,Rab9 prom act,Luc counter,FLuc counter,ELG1 genotoxic,NPC1 promoter act
O=c1c(-c2nc3ccccc3s2)cccn1Cc1ccccc1,?,2.24µM*,-5.2%,2.69µM*,7.31µM*,1.78µM*
O=C(CN1CCOCC1)Nc1ccc(-c2nc3ccccc3[nH]2)cc1,24.8%,?,-9.3%,13.5µM*,?,?
COc1ccc(C(=O)NCC(c2ccc(N(C)C)cc2)N2CCc3ccccc32)cc1 (configuration not stated),.,.,.,-1.6%,.,.
O=[N+]([O-])c1ccc(N=NNc2ccccc2)cc1,15.8µM*,?,-1.3%,?,10.1%,26.1%
COc1ccccc1NC(=O)CSC1=Nc2ccccc2C2=NC(Cc3ccccc3)C(=O)N12 (configuration not stated),.,.,.,4.8%,.,.
Cc1ccccc1OCCCSc1nc2ccccc2[nH]1,.,2.5%,.,23.9µM*,0.0%,0.1%
COc1cccc(NC(=O)Nc2ccc3c(c2)CCC3)c1,.,1.58µM*,.,4.26µM*,11.5%,2.24µM*
Cc1nn(-c2ccccc2)c(C)c1/C=N/NC(=O)c1cc(C2CC2)[nH]n1,?,3.1%,-3.3%,16.9µM*,?,2.7%
COc1ccc(-c2nnc(SCc3ccccc3F)o2)cc1OC,18.2%,?,-5.5%,23.9µM*,22.7%,29.1%
O=C(/C=C/c1cccs1)c1ccc(NC(=O)c2cccc(Br)c2)cc1,?,18.3%,0.4%,-13.1%,2.4%,19.5%
Cc1ccc(C(=O)Nn2c(O)c(C=C3N=c4ccccc4=N3)sc2=S)cc1,29.3%,5.5%,-2.2%,?,5.3%,0.5%
COc1ccccc1NC(=O)CSc1oc(-c2ccccc2)nc1S(=O)(=O)c1ccccc1,-23.8%,.,.,-3.4%,.,.
COc1ccc(C)cc1NS(=O)(=O)c1ccc2oc(=O)c3ncn(C)c3c2c1,.,.,.,-0.1%,.,.
COc1cccc(/C=N/Nc2cc(N3CCOCC3)ncn2)c1O,.,-35.8%,.,8.49µM*,?,-31.2%
O=C(Nc1nncs1)c1ccc2c(c1)OCO2,.,29.8%,.,15.1µM*,?,23.2%
Cn1nnc2cc(C(=O)Nc3ccc(Cl)cc3)ccc21,18.2%,3.55µM*,2.7%,-13.5%,?,?
CCOc1cc(C2C(C#N)=C(N)Oc3n[nH]c(C)c32)ccc1OCCN1CCOCC1 (configuration not stated),41.7%,22.0%,6.1%,4.5%[2.3 µM],5.6%,3.98µM*
O=C(Nc1nc(-c2ccc(F)c(F)c2)cs1)c1ccc(OCC2CCCO2)cc1 (configuration not stated),.,-34.3%,.,-25.9%,-2.1%,-28.1%
Cc1ccc(C(=O)n2nc(C)c(S(=O)(=O)N3CCOCC3)c2C)cc1,.,.,.,-1.9%,.,.
Cc1ccc(NC(=O)c2ccc(CSc3nnc(-c4ccncc4)n3C)cc2)cc1,26.9%,28.6%,-2.6%,1.9µM*,17.7%,16.8%
c1ccc(CNc2ccnc(-c3ccc4c(c3)OCO4)n2)cc1,12.6µM*,.,-3.2%,.,.,.
CCC(=O)N1CCCc2cc(S(=O)(=O)N3CCC(C(=O)Nc4ccc(F)c(F)c4)CC3)ccc21,.,.,.,-6.5%,.,.
COC(=O)c1ccccc1NC(=O)NCc1ccc2c(c1)CCN2C(=O)c1ccccc1,.,.,.,-10.6%,.,.
CC1(C)Cc2c(cnn2-c2ccc(F)cc2)C(NC(=O)CN2CCCCC2=O)C1 (configuration not stated),.,-8.5%,.,19µM*,6.1%,-0.2%
COCCSc1nnc(NC(=O)c2ccc3c(c2)OCO3)s1,?,?,0.8%,?,?,?
Cc1ccc(C(=O)Nc2ccc(C(=O)N/N=C/c3ccccn3)cc2)cc1,.,?,.,15.1µM*,-29.0%,27.3%
CCOc1ccc2oc(C(=O)Nc3cc(C)ccn3)c(C)c2c1,.,0.501µM*,.,0.338µM*,?,0.631µM*
C#Cc1cccc(NC(=O)c2ccc(Cl)cc2Cl)c1,.,1.12µM*,.,2.69µM*,16.4µM*,1.78µM*

# Screening data as filed in PubChem BioAssay.
